The campaign covered roughly 5,500 compounds. About 2,000 (36%) were called active. Roughly 18% stayed inconclusive and do not appear here. Rule as the data show it: active = normalized growth mostly below about 0.91 (no sharp cut-off); inconclusive = no clear call, values can overlap the other calls; inactive = mostly above about 0.92. Some of the results follow.
Assay: chemical genetic growth profiling, strain panel (AID 1159580);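 also: tested at 20 µM; growth read once vehicle control cultures reached saturation at 30 °C; 1 = growth at the plate median or of vehicle wells; lower values mean less growth of the strain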
Conditions: S. cerevisiae deletion strains, growth OD
[1] = locus YAL013W, strain DEP1, stronger effect = lower value
[2] = locus YBR229C, strain ROT2, stronger effect = lower value
[3] = locus YDL101C, strain DUN1, stronger effect = lower value
[4] = locus YDR150W, strain NUM1, stronger effect = lower value
[5] = locus YEL061C, strain CIN8, stronger effect = lower value
[6] = locus YGR078C, strain PAC10, stronger effect = lower value
[7] = locus YHR030C, strain SLT2, stronger effect = lower value
[8] = locus YHR087W, strain rtc3, stronger effect = lower value
[9] = locus YJR043C, strain POL32, stronger effect = lower value
[10] = locus YJR075W, strain HOC1, stronger effect = lower value
[11] = locus YLR039C, strain RIC1, stronger effect = lower value
[12] = locus YLR058C, strain SHM2 (second series), stronger effect = lower value
[13] = locus YLR085C, strain ARP6, stronger effect = lower value
[14] = locus YLR262C, strain YPT6, stronger effect = lower value
[15] = locus YML094W, strain GIM5, stronger effect = lower value
[16] = locus YMR219W, strain ESC1, stronger effect = lower value
[17] = locus YMR263W, strain SAP30, stronger effect = lower value
[18] = locus YMR307W, strain GAS1, stronger effect = lower value
[19] = locus YNL153C, strain GIM3, stronger effect = lower value
[20] = locus YNL298W, strain CLA4 (second series), stronger effect = lower value
[21] = locus YNL322C, strain KRE1, stronger effect = lower value
[22] = locus YNR030W, strain Alg12, stronger effect = lower value
[23] = locus YPL055C, strain LGE1, stronger effect = lower value
[24] = locus YPL241C, strain CIN2, stronger effect = lower value
[25] = locus YPR135W, strain CTF4, stronger effect = lower value

Measured: normalized growth

Ic1ccc(I)s1
inactive: [1] 1.03 | [2] 1 | locus YCL061C, strain MRC1, stronger effect = lower value 1.03 | [3] 1.01 | [4] 1.02 | [5] 1.04 | [6] 1.02 | [7] 1.22 | [8] 1 | locus YJL187C, strain SWE1, stronger effect = lower value 1.01 | [9] 1.04 | [10] 1.02 | locus YKL190W, strain CNB1, stronger effect = lower value 1.01 | [11] 1.18 | [12] 0.999 | [13] 1.01 | [14] 1.16 | [15] 1.02 | [16] 1.01 | [17] 1 | [18] 1.12 | locus YNL128W, strain TEP1, stronger effect = lower value 1 | [19] 1.01 | [20] 1.04 | [21] 1.01 | [22] 1.04 | [23] 1.03 | [24] 1.06 | [25] 1.11

O=C1O/C(=C/Br)CCC1c1cccc2ccccc12 (stereo not given)
active: [19] 0.6 | locus YNL175C, strain NOP13, stronger effect = lower value 0.61 | locus YNL224C, strain SQS1, stronger effect = lower value 0.771 | locus YOR083W, strain WHI5 (second series), stronger effect = lower value 0.775
inactive: [1] 0.952 | locus YAL040C, strain CLN3, stronger effect = lower value 1 | locus YER002W, strain NOP16, stronger effect = lower value 1.01 | [17] 0.989 | locus YNL197C, strain WHI3, stronger effect = lower value 0.947 | [23] 0.922 | [24] 0.998

COc1cccc(OC)c1C(C)(O)C(OC)OC (stereo not given)
inactive: [1] 0.996 | [2] 0.989 | [3] 0.999 | [4] 1.02 | [5] 1.01 | [6] 1 | [7] 1.05 | [8] 1.03 | [9] 1.01 | [10] 1 | [11] 1.02 | [12] 1.02 | [13] 1.03 | [14] 1.01 | [15] 0.997 | [16] 1 | [17] 0.941 | [18] 0.98 | [19] 0.994 | [20] 1.05 | [21] 1.01 | [22] 1.02 | [23] 1.03 | [24] 1.02 | [25] 1.09

Reference: PubChem BioAssay AID1159580 (chemical genetic matrix, 2015)
